Out of some 52,000 compounds screened, about 4,300 (8.3%) were called active. Rule as the data show it: active = survival mostly below about 52% (no sharp cut-off); inactive = mostly above about 56%. This excerpt belongs to a sample that is enriched for actives.

The subject of this experiment is DeltatarO mutant. The experiment is described as follows: growth inhibition of S. aureus wild type versus tarO mutant, primary screen, teichoic acid synthesis inhibitors, RN4220, OD600 (AID 463173). The note with it: OD600, 18 h, stronger effect = lower value, screened at 18.75 µg/mL (by protocol).
As for `Cc1ccc(NC(=O)Cn2c(=O)ccc3cc(S(=O)(=O)N4CCCC4)ccc32)cc1C`, the survival was 98% (inactive). As to `Cc1ccc2c(CN3CCN(Cc4ccccc4Cl)CC3)cc(=O)oc2c1`, the survival is 43% (inactive). Consider `Cc1cccc(C)c1OCc1cc(=O)n2c(-c3ccccc3)csc2n1`, for which the survival is 19% (active). Turning to `COc1ccc(Cc2nc3ccc(C(=O)NCc4cc(Br)ccc4OC)cc3o2)cc1`, the survival was 93% (inactive). On to `Cc1cccc(-c2nc3c4ccccc4nc(N4CCN(c5ccc(F)cc5)CC4)n3n2)c1`, for which the survival is 65% (inactive). `CCC(=O)N1CCc2cc(Br)cc(S(=O)(=O)CCC(=O)Nc3ccc(C)c(F)c3)c21`: the survival is 86% (inactive). As to `CC1(C)CC(=O)C2=C(C1)OC(N)=C(C#N)C2c1ccc2c(c1Cl)OCO2` (stereo not drawn), the survival was 97% (inactive). For `Cc1ccc(CN(Cc2ccco2)C(=O)COc2ccccc2C)cc1`, the survival is 40% (active).

For `COc1ccc(Cn2ccc3nc(C)c(C(=O)Nc4cccc(SC)c4)cc3c2=O)cc1`, the survival was 95% (inactive). On to `Cc1cc(C)c2nc(N(Cc3cccnc3)C(=O)Cc3ccccc3)sc2c1`, for which the survival is 79% (inactive). Regarding `CC(C)Oc1ccc(CNC(=O)C2=Cc3ccccc3OC2)cc1`, the survival was 67% (inactive). On to `O=C(Cn1c(=O)oc2cc(S(=O)(=O)N3CCCC3)ccc21)NCc1ccc(F)cc1`, for which the survival was 114% (inactive). Under `COc1ccc(NC(=O)c2ccccc2NC(=O)c2ccco2)cc1` stands 74% (inactive); under `COc1ccc(C(=O)Nc2nc3n(n2)C(c2ccc(Cl)cc2)C=C(c2ccccc2)N3)cc1OC` (stereo not drawn), 59% (inactive); under `COc1ccccc1NC(=O)CSc1nnc2c3ccccc3n(C(C)C)c2n1`, 33% (active).

For `COc1ccc(N2CCN(Cc3nc4c(c(=O)[nH]c(=O)n4C)n3Cc3ccccc3F)CC2)cc1`, the survival was 119% (inactive). For `O=C(CC1(O)C(=O)N(CCc2ccccc2)c2ccc(Br)cc21)c1ccc(F)cc1` (stereo not drawn), the survival was 55% (inactive). Under `COC(=O)CNC(=O)Nc1cc(C(=O)NCc2ccc(C)cc2)ccc1N1CCCC1` stands 76% (inactive). Regarding `COc1cc(NC(=O)CCCN2C(=O)CCn3nc(-c4cn(C)c5ccccc45)cc32)cc(OC)c1`, the survival was 126% (inactive).

Take `COc1cccc(NC(=O)c2ccc(CNS(=O)(=O)c3ccc4c(c3)C(C)(C)C(=O)N4C)cc2)c1`: the survival is 51% (inactive). With `Cc1ccc2c(c1)-c1onc(C(=O)N3CCN(c4cc(Cl)ccc4C)CC3)c1CO2`, the survival is 57% (active). Consider `CCOc1ccc(C(=O)c2cn(Cc3cccc(OC)c3)c3cc4c(cc3c2=O)OCO4)cc1`, for which the survival is 72% (inactive). For `CCOC(=O)c1ccc(-n2c(C)nc3c(cnn3-c3ccc(Cl)cc3)c2=O)cc1`, the survival is 67% (inactive). Under `Cc1cccc(N2CCN(C(=O)c3nn(C)c4c3CS(=O)(=O)c3ccccc3-4)CC2C)c1` (stereo not drawn) stands 71% (inactive); under `CCN(C(=O)C1CCCN(c2ncnc3c2nc2n3CCCCC2)C1)c1cccc(Cl)c1` (stereo not drawn), 82% (inactive); under `CCOC(=O)c1ccc(N2C(=O)c3n[nH]c(C)c3C2c2ccc(CC)cc2)cc1` (stereo not drawn), 78% (inactive). Regarding `Cc1c(NC(=O)Nc2ccccc2C(F)(F)F)sc2nc3n(c(=O)c12)CCC(C)CC3` (stereo not drawn), the survival is 83% (inactive). Take `OC1(C#Cc2ccccc2)CCCCC1`: the survival was 104% (inactive). The result for `Cc1nc2nc(NCc3cccc(Cl)c3)[nH]n2c(=O)c1Cc1ccccc1` reads 78% (inactive); that for `CCOc1ccccc1NC(=O)c1sc2nc3n(c(=O)c2c1C)CCCCC3`, 45% (inactive). Regarding `O=C(Nc1cccc(C(F)(F)F)c1)c1cccs1`, the survival was 95% (inactive). On to `C=CCc1c(C)[nH]c2c(OC)cccc2c1=S`, for which the survival is 82% (inactive). On to `COc1ccc(-c2cc(C(F)(F)F)nc(SCC(=O)NCCc3ccccc3)n2)cc1`, for which the survival is 121% (inactive). Turning to `COc1cc2c(=O)n(CCC(=O)NCC3CCCO3)c(=O)n(CC(=O)Nc3ccc(C)cc3)c2cc1OC` (stereo not drawn), the survival was 92% (inactive). As to `COc1ccc(-c2nc3sc(CCNC(=O)c4ccccc4C)c(C)n3n2)cc1`, the survival was 77% (inactive). As to `Cc1ccc(Cn2c(SCC(=O)NCc3ccccc3Cl)nc3ccsc3c2=O)cc1`, the survival is -5% (active). For `CCOC(=O)c1cccc(NC(=O)CSc2nc3cc4ccccc4cc3[nH]2)c1`, the survival is 36% (active).

Take `Cc1ccc(Cn2c(=O)n(-c3ccc(C)c(C)c3)c(=O)c3c(C)c(C)sc32)cc1`: the survival is 71% (inactive). On to `CCn1cc(CNC(=O)c2cc(-c3ccc(C)cc3)nc3ccc(Br)cc23)c(C)n1`, for which the survival was 40% (active). In the case of `Cn1c(=O)c2c(-c3ccccc3)n3c(c2n(C)c1=O)C(c1cc(Cl)ccc1O)Nc1ccccc1-3` (stereo not drawn), the survival is 1% (active).

With `Cc1ccc2nc(NN)nc(-c3ccccc3)c2c1`, the survival is 98% (inactive). As to `COc1ccccc1NS(=O)(=O)c1cn(C)c(C)n1`, the survival is 37% (active). Turning to `Cc1ccccc1CNCCSc1nnnn1C`, the survival was 84% (inactive). `Cc1cc(N2CCN(C)CC2)nc2ccc(NC(=O)Nc3ccccc3)cc12`: the survival is 65% (inactive). The result for `O=C(Cn1c(-c2cccs2)cc2cc(Cl)ccc21)N1CCN(c2ccccc2)CC1` reads 78% (inactive); that for `Cc1cc(C)c2c(c1)c(C)cc1nnc(SCC(=O)c3ccc(F)cc3)n12`, 63% (inactive).

Regarding `Cc1nnc(NC(=O)c2ccccc2)s1`, the survival is 71% (inactive). On to `Cc1ccc(-c2nc(S(=O)(=O)c3ccc(F)cc3)c(N3CCN(c4ccccc4)CC3)o2)cc1`, for which the survival is 72% (inactive). In the case of `Cc1ccc(NC(=O)CSc2nnc(C)c(=O)[nH]2)cc1`, the survival is 70% (inactive). Take `C=C(C)Cn1c(=O)c2c(nc3n2CCN3c2cc(C)cc(C)c2)n(C)c1=O`: the survival is 81% (inactive). On to `CC1(C(=O)NC2CCCCC2)Cc2ccccc2C(=O)N1Cc1ccc(Cl)cc1` (stereo not drawn), for which the survival is 92% (inactive). The result for `CCCN(C(=O)Nc1cn(CC(C)C)c(=O)c2ccccc12)c1ccc(F)cc1` reads 82% (inactive); that for `COc1ccc(CNC(=O)CCCc2nnc3n(CCC(C)C)c(=O)c4sccc4n23)cc1`, 93% (inactive); that for `COC(=O)c1cccc(CN2C(=O)SC(Nc3ccc(Cl)cc3)C2=O)c1` (stereo not drawn), 42% (inactive). Under `CCN(c1ccccc1)S(=O)(=O)c1nnc(NC(=O)c2ccccc2OC)s1` stands 47% (inactive); under `O=C(Cn1c(=O)c(CNc2ccccc2)cc2cc3c(cc21)OCCO3)Nc1ccccc1Cl`, 131% (inactive). With `CC(C)CSc1ccccc1NC(=O)c1sc2nc(-c3ccncc3)ccc2c1N`, the survival was 46% (active).

With `COc1ccc(C2C=C(c3ccccc3)Nc3nc(NC(=O)/C=C/c4ccccc4OC)nn32)cc1` (stereo not drawn), the survival was 52% (active).

Regarding `O=C1CSC(=S)N1C1CCS(=O)(=O)C1` (stereo not drawn), the survival is 97% (inactive). `COc1ccccc1C(=O)n1nc(-c2cccnc2)nc1NCc1ccccc1`: the survival is 64% (inactive).

`Cc1cccc(C)c1-n1ncc(C(=O)NCCN2CCN(C)CC2)c1C1CCN(C(=O)OC(C)(C)C)CC1`: the survival was 8% (active). The result for `COc1ccc(N(C(=O)c2ccccc2)S(=O)(=O)c2ccc3c(c2)n(C)c(=O)n3C)cc1` reads 89% (inactive); that for `COC(=O)c1c(C)sc(-c2c(-c3ccc(OC)c(F)c3)[nH]c3c2c(=O)n(C)c(=O)n3C)c1O`, 120% (inactive); that for `COc1ccc(-c2c3c(=O)n(C)c(=O)n(C)c3cn2-c2cccc(N)c2)cc1`, 79% (inactive). Regarding `CCOC(=O)c1scc(-c2ccc(C)cc2)c1S(=O)(=O)N1CCN(c2ccccc2)CC1`, the survival was 73% (inactive). Turning to `Cc1nc(-c2ccc(Cl)cc2)sc1CCNC(=O)C(=O)Nc1ccccc1C#N`, the survival was 80% (inactive).

Turning to `CCCC(c1nnnn1CC1CCCO1)N(Cc1cccs1)Cc1cc2ccc(C)c(C)c2[nH]c1=O` (stereo not drawn), the survival is 71% (inactive). Consider `Cc1ccc(S(=O)(=O)Cc2ccc(C(=O)NCCc3ccc(Cl)cc3)o2)cc1`, for which the survival was 56% (inactive). Regarding `Cc1cc(OCC(=O)Nc2ccc3c(c2)OCCO3)cc(C)c1Cl`, the survival is 77% (inactive). For the compound `Cc1ccc(N2CCN(c3nc4c(S(=O)(=O)c5ccc(C)c(C)c5)nnn4c4ccccc34)CC2)c(C)c1`, the survival was 82% (inactive). Turning to `Cc1c(C(=O)O)oc2c1-c1nn(Cc3ccccc3Cl)cc1CC2`, the survival is 80% (inactive). Regarding `Cc1cc2c(cc3c(SCc4cccc(F)c4)nnc(C)n32)o1`, the survival was 68% (inactive). `CC(C)N(C(=O)CSc1nnc(Cn2nnc3ccccc32)n1C)C(C)C`: the survival was 81% (inactive).

For `O=C(O)CCn1c(=O)c2cccn2c2cccnc21`, the survival was 98% (inactive).

With `Cc1cc(C(=O)c2cccs2)c(N)s1`, the survival is 33% (active).

As for `COc1cccc(NC(=O)CSc2nc3ccc(NC(=O)c4ccco4)cc3s2)c1`, the survival was 77% (inactive). As to `CCOc1ccc(-n2c(CCC(=O)O)ccc2-c2ccc(Br)cc2)cc1`, the survival was 48% (active). On to `CC1CCCN(Cc2c(O)ccc3c(=O)c(Oc4ccc(C(C)(C)C)cc4)c(C(F)(F)F)oc23)C1` (stereo not drawn), for which the survival was 17% (active). In the case of `CCn1c(NCc2ccc(OC)c(OC)c2)nc2ccccc21`, the survival was 116% (inactive). As for `Cc1cccc(CNC(=O)C2CCN(c3nn4cc(-c5ccc(F)cc5)nc4s3)CC2)c1`, the survival is 47% (active).

In the case of `Cc1ccc(N(C(=O)c2ccco2)C(C(=O)NC2CCCC2)c2ccc(N(C)C)cc2)c(C)c1` (stereo not drawn), the survival was 93% (inactive). The result for `Cc1ncc(COC(=O)C(C)C)c2cc(C(=O)Nc3ccccc3C(F)(F)F)c(=O)oc12` reads 134% (inactive); that for `COc1ccc(OCC(=O)N(Cc2cccs2)c2ccc(OC)cc2)cc1`, 66% (inactive). For the compound `CCOc1ccccc1NC(=O)N1CCCC(c2nc3c(nnn3Cc3ccc(C)cc3)c(=O)[nH]2)C1` (stereo not drawn), the survival is 82% (inactive). With `O=c1c(S(=O)(=O)c2ccccc2)cn(Cc2ccc(F)cc2)c2cc(N3CCCCC3)c(F)cc12`, the survival was 80% (inactive). Take `Clc1ccc(CCNC(c2cccc(Cl)c2)c2nnc(-c3ccccc3)o2)cc1` (stereo not drawn): the survival is 11% (active).

As for `CCN(CC)C(=O)Cn1c(SCC(=O)Nc2ccc(F)cc2)nc2ccccc21`, the survival is 100% (inactive).

With `COc1ccc(C(=O)Nc2ccc(-c3cc4ccccc4oc3=O)c(C)c2)cc1OC`, the survival was 69% (inactive). The result for `COc1ccc(C(=O)N(Cc2ccco2)Cc2ccc(C)o2)cc1` reads 71% (inactive).

Take `COc1ccc(C2=Nn3c(nc4sc(C(=O)Nc5cccc(C)c5)c(C)c4c3=O)SC2)cc1`: the survival is 105% (inactive). `COc1ccc(CCN(Cc2nc3ccccc3c(=O)[nH]2)C(=O)C(C)C)cc1`: the survival is 101% (inactive). As for `COc1ccc(-c2nc3ccccc3o2)cc1NC(=O)c1ccc(-c2ccc(Br)cc2)o1`, the survival is 43% (active). For the compound `CCOC(=O)c1c(-c2ccccc2)csc1NC(=O)c1nc(S(=O)(=O)CC)ncc1Cl`, the survival is 11% (active).
